Assay outcomes as filed in PubChem BioAssay.
This excerpt belongs to a sample that is enriched for hits.
Pf Dd2 inh = inhibitors of Plasmodium falciparum Dd2 growth. 120,000 compounds, 4.3% hits. Potency, µM (doses to about 28.9 µM), most hits filed as inhibitors. P. falciparum Dd2 growth, SYBR Green, 72 h. AID 1347417; active = well fitted inhibition curve with a large enough effect; note: nearly all actives have a fitted effect of over 65% in size
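Infected erythrocytes (Dd2, 0.3% parasitemia, 2.5% hematocrit final) are added to compound in RPMI-1640/Albumax II medium, grown 72 h at 37C in low oxygen, then lysed with saponin/Triton-X containing SYBR Green and read by fluorescence.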
Large screens that a line does not name were inactive.

COc1ccc(C(=O)N2CC(Oc3ccccc3-c3nc(-c4ccccc4)no3)C2)cc1	Pf Dd2 inh 0.89µM
O=C(CCc1cn2ccccc2n1)N[C@H]1[C@@H]2CCO[C@@H]2[C@@H]1C1CCCC1	none
Cc1nnc(N2CC[C@H](N3CCOCC3)[C@H](CCC(=O)O)C2)c2ccccc12	none
COc1ccc(N2CC(C(=O)NCCc3ccc(Cl)cc3)NC2=O)cc1 (stereo not given)	none
COc1ccc(/C=C/C(=O)Nc2ccc3nc4c(c(Nc5ccc(OC)c(OC)c5)c3c2)CCCC4)cc1	Pf Dd2 inh 2.24µM
CCc1ccc(S(=O)(=O)N[C@@H]2COCC[C@H]2Oc2ccccn2)s1	none
CCn1cc(S(=O)(=O)N2CCC(Cc3ncc(C)n3Cc3ccc(F)cc3)CC2)cn1	none
COc1ccccc1-c1nc(C(=O)NC2CC2)n2ccncc12	none
COC(=O)c1ccccc1NC(=O)CSc1nc(-c2ccccc2)cc(C(F)(F)F)n1	Pf Dd2 inh 2.8µM
Cc1cccc(CNC(=O)C2CCN(c3cn[nH]c(=O)c3)C2)c1 (stereo not given)	none
COc1ccc(C(CC(=O)N(C)Cc2ccccn2)c2ccccc2)cc1 (stereo not given)	none
Cc1cc2[nH]c(=O)c(=O)[nH]c2cc1S(=O)(=O)N1CCN(c2ccccc2F)CC1	none
CCNC(=O)N1CCCC1c1noc(CCC(=O)NCCC(C)C)n1 (stereo not given)	none
Cn1c(SCC(=O)Nc2ccccc2F)nc2c([nH]c3ccccc32)c1=O	none
CCOC(=O)c1c(C)oc2nc(C)nc(Nc3cc(C)ccc3OC)c12	none
Cc1ccc(NCc2ccccc2-c2nnc(-c3ccccc3Cl)o2)cc1Cl	none
O=C(c1ccc(F)cc1)N1CCC(Cc2nncn2-c2ccccc2)CC1	none
O=C(NC[C@H]1O[C@@H]2C[C@@H](CC(=O)N3CCC(F)(F)C3)O[C@@H]2[C@@H]1O)NC1CCC1	none
COc1ccc(CC(=O)N2CCC3(CC2)CN(C(=O)c2ccc(Cl)cc2)CCO3)cc1	none
Cc1ccc(-n2ncc3c(N4CCN(c5ccccc5)CC4)ncnc32)cc1C	none
COc1cccc(NC(=O)N(Cc2cn(C)c3ccccc23)C2CCCCC2)c1	Pf Dd2 inh 2.8µM
O=C(Nc1ccc(F)cc1)c1cccn2cncc12	Pf Dd2 inh 16µM
CN(Cc1cc(C2CC2)n[nH]1)c1nccc(-c2cccnc2)n1	none
Cc1ccc(Nc2c(-c3cccnc3)nc3ccc(Br)cn23)cc1	none
O=C([C@@H]1C[C@H](Oc2cccnc2)CN1C(=O)Cc1cccc(F)c1)N1CCOCC1	none
C[C@@H]1CN(C(=O)NCc2ccccc2F)CC[C@@]1(O)C1CCOCC1	none
COc1ccc(N2CC(C(=O)N3CCC(C(=O)NCc4cccc(Cl)c4)C3)NC2=O)cc1 (stereo not given)	none
Cc1ncsc1CN1CCCCCCNC(=O)CC1	none
COC(=O)[C@@H](C)NC(=O)[C@H]1CN(S(=O)(=O)c2ccccc2)CCN1C(=O)NC1CCCCC1	none
CCc1ccc(NC(=O)CC2C(=O)N(c3ccc(C)cc3)C(=O)N2C2CCCC2)cc1 (stereo not given)	Pf Dd2 inh 11µM
CS(=O)(=O)N1CCCC1c1noc(CCC(=O)NC2CC2)n1 (stereo not given)	none
CCCCN1C(=O)c2[nH]nc(-c3ccccc3O)c2C1c1ccc(OCc2ccccc2)c(OC)c1 (stereo not given)	Pf Dd2 inh 11.2µM
c1ccc(CN2CCC[C@H]2c2nc(-c3ccnc(N4CCOCC4)c3)no2)cc1	Pf Dd2 inh 12.6µM
COc1cc(NC(=O)O[C@@H]2CC[C@]3(C)C(CC[C@@H](O)[C@H]3CC(=O)N3CCCC3)[C@]2(C)CO)cc(OC)c1OC (stereo not given in full)	none
Cc1ccccc1N1CCCN(Cc2cccc(CCN)c2)CC1	Pf Dd2 inh 8.91µM
COc1ccc(CN2C[C@@H](C(N)=O)[C@H](c3nc(C)no3)C2)c(Cl)c1OC	none
COc1ccc(C(=O)N2C(C(=O)NC3CC3)COC23CCN(C(=O)c2ccccc2C)CC3)cc1 (stereo not given)	none
O=C(NCCc1ccccc1)c1ccc2c(c1)N(Cc1ccccc1F)C(=O)c1ccccc1S2=O (stereo not given)	none
O=C1CO[C@H]2CCN(Cc3cccc(OC(F)(F)F)c3)CC[C@@H]2N1Cc1ccccc1	none
COc1ccc(CN(C)Cc2ccncc2C)c(OCC(O)CN2CCCC2)c1 (stereo not given)	Pf Dd2 inh 2.82µM
c1cc(-c2cc3c(ccn3Cc3ccncc3)c(N3CCOCC3)n2)cc(N2CCOCC2)c1	none
COc1ccccc1Nc1sc(C(=O)c2ccc(C)cc2C)c(N)c1S(=O)(=O)c1ccccc1	none
COc1ccc(-c2ncc3c(n2)OCCN(C)C3=O)cc1OC	none
Cc1ccc(CN2CCCCC23Cc2ccccc2CNC3=O)cc1C (stereo not given)	Pf Dd2 inh 7.94µM
CS(=O)(=O)NC1CCN(c2cc(C3CC(N)C3)nc(N)n2)CC1 (stereo not given)	none
O=C1NCc2ccccc2CC12CCN(Cc1ccc(Cl)s1)C2 (stereo not given)	none
CCN(CC)Cc1cnc2c(C(=O)NC3CCCNC3)cnn2c1 (stereo not given)	none
CCc1nc2c(NC(=O)NCc3ccc(OC)cc3)cccn2n1	none
COCCOc1ccc2c(n1)CCN(C(=O)c1ccccc1OC)C2	none
Cc1ccc(CN2CCSc3ccc(C(=O)N4CCN(c5cc(C)ccc5C)CC4)cc32)cc1	Pf Dd2 inh 11µM
O=C(NCCCc1nc2ccc(Cl)cc2[nH]1)[C@H]1CCC[C@@H](O)C1	none
CCOc1ccc(NC(=O)CSc2nc3c([nH]c4ccccc43)c(=O)n2-c2cc(C)cc(C)c2)cc1	none
O=C(CCc1ccccc1)N1CCNc2cnc(Nc3cccc(C(F)(F)F)c3)nc2C1	none
CN(Cc1ccccc1)C(=O)CCc1nc(C2CCCN2C(=O)C2CCC2)no1 (stereo not given)	none
CCN1CCC(N(Cc2ccc3c(c2)OCO3)C(=O)Nc2cc(Cl)ccc2C(=O)OC)CC1	Pf Dd2 inh 3.5µM
Cc1ccc(NC(=O)CSc2nc(-c3ccc(F)cc3)nc3c2Cc2c(CO)cnc(C)c2O3)cc1C	none
COCCOC1CCOC2(CCN(C(=O)Nc3ccccc3)CC2)C1 (stereo not given)	none
COc1cc(C)ccc1OCCSc1nc2ccc(NC(=O)c3ccco3)cc2s1	Pf Dd2 inh 4.47µM
Cc1ccc(C2=CC(c3c(F)cccc3Cl)n3ncnc3N2)cc1C (stereo not given)	none
CO[C@H]1[C@H](NC(=O)c2cc(C)oc2C)c2ccccc2C12CCNCC2	none
COc1ccc(C(=O)NCCSc2c(C)[nH]c3ccccc23)cc1	none
CCN1C(=O)C2CC3(CCN(C(=O)CC(C)C)CC3)CN2C1=O (stereo not given)	none
COCCN1CC(C(=O)N(C)Cc2ccc(OC)c3ncccc23)CCC1=O (stereo not given)	none
CCC1Oc2ccc(NC(=O)C3CCCC3)cc2CN(Cc2ccccc2Cl)C1=O (stereo not given)	none
CCOCCCNC(=O)C1CCCN(c2ncnc3onc(C)c23)C1 (stereo not given)	none
COCCn1ncc(N2CCC(C(=O)N3CCN(C(C)C)CC3)C2)cc1=O (stereo not given)	none
CN1CCN(Cc2nc(C3(O)CCNCC3)cs2)CC1	none
O=C(c1ccncc1)N1CCCC(CN2CCOCC2)CC1 (stereo not given)	none
CCOc1ccc(NC(=O)CSc2nnc(NC(=O)Nc3ccccc3)s2)cc1	none
CCCCc1nn(CC(=O)NCc2nc3c(s2)CCCC3)c(=O)n1CC	none
